{"source": "ChEMBL document CHEMBL2218924", "about": "“A broad activity screen in support of a chemogenomic map for kinase signalling research and drug discovery” (Biochem J, 2013)", "data": [{"target": "PAS domain-containing serine/threonine-protein kinase (Homo sapiens) (UniProt Q96RG2)", "sequence (Q96RG2 whole entry, the tested form may be a part)": "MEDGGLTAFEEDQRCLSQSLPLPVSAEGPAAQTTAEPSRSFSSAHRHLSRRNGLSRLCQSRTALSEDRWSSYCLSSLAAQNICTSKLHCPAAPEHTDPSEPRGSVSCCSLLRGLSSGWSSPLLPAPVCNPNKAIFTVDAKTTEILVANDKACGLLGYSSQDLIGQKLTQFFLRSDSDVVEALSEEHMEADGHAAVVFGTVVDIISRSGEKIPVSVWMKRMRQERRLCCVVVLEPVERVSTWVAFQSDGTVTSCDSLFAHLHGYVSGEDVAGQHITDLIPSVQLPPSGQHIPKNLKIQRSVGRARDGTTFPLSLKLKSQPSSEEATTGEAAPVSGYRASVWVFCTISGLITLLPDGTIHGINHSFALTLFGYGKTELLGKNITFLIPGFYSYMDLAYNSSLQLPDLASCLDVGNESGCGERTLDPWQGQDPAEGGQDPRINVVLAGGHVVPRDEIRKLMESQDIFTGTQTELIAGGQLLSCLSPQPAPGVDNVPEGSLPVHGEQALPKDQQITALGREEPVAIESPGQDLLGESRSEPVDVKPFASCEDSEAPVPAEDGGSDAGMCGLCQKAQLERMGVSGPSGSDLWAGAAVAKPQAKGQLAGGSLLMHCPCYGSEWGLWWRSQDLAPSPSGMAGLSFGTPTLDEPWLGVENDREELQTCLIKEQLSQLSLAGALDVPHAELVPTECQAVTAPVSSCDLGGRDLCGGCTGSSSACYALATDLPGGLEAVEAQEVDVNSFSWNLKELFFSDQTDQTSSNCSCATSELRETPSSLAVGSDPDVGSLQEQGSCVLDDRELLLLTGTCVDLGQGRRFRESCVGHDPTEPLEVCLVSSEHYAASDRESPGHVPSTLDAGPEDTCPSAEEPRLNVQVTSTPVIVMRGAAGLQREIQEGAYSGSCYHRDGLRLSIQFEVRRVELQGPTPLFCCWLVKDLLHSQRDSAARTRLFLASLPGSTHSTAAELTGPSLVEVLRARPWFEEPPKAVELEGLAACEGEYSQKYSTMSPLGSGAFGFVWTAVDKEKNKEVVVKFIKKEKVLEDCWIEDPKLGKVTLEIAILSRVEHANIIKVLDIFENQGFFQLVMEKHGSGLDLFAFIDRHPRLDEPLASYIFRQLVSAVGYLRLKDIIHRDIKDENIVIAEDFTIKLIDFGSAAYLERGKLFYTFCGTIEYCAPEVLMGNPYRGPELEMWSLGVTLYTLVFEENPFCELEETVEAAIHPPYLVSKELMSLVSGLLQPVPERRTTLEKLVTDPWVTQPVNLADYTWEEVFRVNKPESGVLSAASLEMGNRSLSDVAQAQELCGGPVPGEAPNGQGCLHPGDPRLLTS", "conditions": "at 1 µM", "units": {"residual activity": "%"}, "values": [{"smiles": "O=[N+]([O-])/C=C/c1ccc2c(c1)OCO2", "residual activity": 107}, {"smiles": "O=c1cc(N2CCOCC2)oc2c(-c3ccccc3)cccc12", "residual activity": 125}, {"smiles": "O=c1cc(N2CCOCC2)oc2c1ccc1ccccc12", "residual activity": 141}, {"smiles": "N#CC(C#N)=C(N)/C(C#N)=C/c1ccc(O)cc1", "residual activity": 99}, {"smiles": "COc1cc2ncnc(Nc3ccc(OCc4ccccc4)cc3)c2cc1OC", "residual activity": 107}, {"smiles": "CC(C)[C@H](CO)Nc1nc(Nc2cccc(Cl)c2)c2ncn(C(C)C)c2n1", "residual activity": 135}, {"smiles": "C[S+]([O-])c1ccc(-c2nc(-c3ccc(F)cc3)c(-c3ccncc3)[nH]2)cc1", "note": "(centres undefined)", "residual activity": 113}, {"smiles": "N#C/C(=C(\\N)Sc1ccc(N)cc1)c1ccccc1C(F)(F)F", "residual activity": 122}, {"smiles": "Cc1cc(Nc2nc(-c3ccccc3)nc3ccccc23)n[nH]1", "residual activity": 108}, {"smiles": "c1ccc(-c2n[nH]cc2-c2ccnc3ccccc23)nc1", "residual activity": 95}, {"smiles": "COC(=O)[C@@]1(O)C[C@H]2O[C@]1(C)n1c3ccccc3c3c4c(c5c6ccccc6n2c5c31)C(=O)NC4", "residual activity": 14}, {"smiles": "Oc1n[nH]c2nnc(-c3c(-c4ccccc4)nn4ccccc34)cc12", "residual activity": 100}, {"smiles": "c1cc(-c2cnn3cc(-c4ccc(OCCN5CCCCC5)cc4)cnc23)ccn1", "residual activity": 106}, {"smiles": "COc1ccc(S(=O)(=O)N(CCO)c2ccccc2CN(C)C/C=C/c2ccc(Cl)cc2)cc1", "residual activity": 116}, {"smiles": "CC(C)(C)c1cc(C=C(C#N)C#N)cc(Br)c1O", "residual activity": 80}, {"smiles": "CCn1cnc2c(Nc3cccc(Cl)c3)nc(N[C@@H]3CCCC[C@@H]3N)nc21", "residual activity": 113}, {"smiles": "CCN(CC)CCCCN1c2ccccc2Oc2ccc(Cl)cc21", "residual activity": 88}, {"smiles": "COc1cc(OC)c(/C=C2\\C(=O)Nc3ccccc32)c(OC)c1", "residual activity": 92}, {"smiles": "CCC(=O)Nc1ccc2ncnc(Nc3cccc(Br)c3)c2c1", "residual activity": 85}, {"smiles": "O=C1Nc2ccc(Cl)cc2/C1=C/c1cc(Cl)c(O)c(Cl)c1", "residual activity": 111}, {"smiles": "Oc1ccc(-c2nc(-c3ccc(F)cc3)c(-c3ccncc3)[nH]2)cc1", "residual activity": 92}, {"smiles": "Cc1ccc(NC2=CC(=O)c3sc(C)nc3C2=O)cc1", "residual activity": 81}, {"smiles": "O=c1[nH]c2ccccc2n1C1CCN(Cc2ccc(-c3nc4cc5[nH]cnc5cc4nc3-c3ccccc3)cc2)CC1", "residual activity": 86}, {"smiles": "CC(C)(C)n1nc(Cc2cccc3ccccc23)c2c(N)ncnc21", "residual activity": 116}, {"smiles": "CO[C@@H]1[C@H](N(C)C(=O)c2ccccc2)C[C@H]2O[C@]1(C)n1c3ccccc3c3c4c(c5c6ccccc6n2c5c31)C(=O)NC4", "residual activity": 85}, {"smiles": "CCc1nc(-c2ccc(OC)cc2)[nH]c1-c1ccncc1", "residual activity": 128}, {"smiles": "O=C1Nc2ccc(Br)cc2/C1=C\\c1cc2c([nH]1)CCCC2", "residual activity": 129}, {"smiles": "N#Cc1cnc2cnc(NCc3cccnc3)cc2c1Nc1ccc(F)c(Cl)c1", "residual activity": 80}, {"smiles": "O=C1Nc2ccc3ncsc3c2/C1=C/c1c[nH]cn1", "residual activity": 46}, {"smiles": "CNc1cc2c(Nc3cccc(Br)c3)ncnc2cn1", "residual activity": 128}, {"smiles": "O=c1cc(N2CCNCC2)oc2c(-c3ccccc3)cccc12", "residual activity": 148}, {"smiles": "COc1ccc2c(c[n+](C)c3c4cc5c(cc4ccc23)OCO5)c1OC", "residual activity": 70}, {"smiles": "CC(=O)c1ccc(N2CCOCC2)cc1O", "residual activity": 127}, {"smiles": "CCN(CC)CCNC(=O)c1c(C)[nH]c(/C=C2\\C(=O)Nc3ccc(Cl)cc32)c1C", "residual activity": 70}]}]}
